Assay results reported in publication PMC4336329 (PLoS ONE, 2015).
In all, about 310,000 compounds went through this assay and about 14,000 (4.5%) showed an effect of 50% or more. The effect is printed as a negative number. Many of the other results were omitted from the sample, so strong results are more common in it than they were.

target: human ether-à-go-go-related gene (hERG) potassium channel (human, UniProt Q12809); assay: primary screen, population patch clamp on CHO cells stably expressing hERG; higher = less effect of the substance
Sequence (Q12809 whole entry, looked up): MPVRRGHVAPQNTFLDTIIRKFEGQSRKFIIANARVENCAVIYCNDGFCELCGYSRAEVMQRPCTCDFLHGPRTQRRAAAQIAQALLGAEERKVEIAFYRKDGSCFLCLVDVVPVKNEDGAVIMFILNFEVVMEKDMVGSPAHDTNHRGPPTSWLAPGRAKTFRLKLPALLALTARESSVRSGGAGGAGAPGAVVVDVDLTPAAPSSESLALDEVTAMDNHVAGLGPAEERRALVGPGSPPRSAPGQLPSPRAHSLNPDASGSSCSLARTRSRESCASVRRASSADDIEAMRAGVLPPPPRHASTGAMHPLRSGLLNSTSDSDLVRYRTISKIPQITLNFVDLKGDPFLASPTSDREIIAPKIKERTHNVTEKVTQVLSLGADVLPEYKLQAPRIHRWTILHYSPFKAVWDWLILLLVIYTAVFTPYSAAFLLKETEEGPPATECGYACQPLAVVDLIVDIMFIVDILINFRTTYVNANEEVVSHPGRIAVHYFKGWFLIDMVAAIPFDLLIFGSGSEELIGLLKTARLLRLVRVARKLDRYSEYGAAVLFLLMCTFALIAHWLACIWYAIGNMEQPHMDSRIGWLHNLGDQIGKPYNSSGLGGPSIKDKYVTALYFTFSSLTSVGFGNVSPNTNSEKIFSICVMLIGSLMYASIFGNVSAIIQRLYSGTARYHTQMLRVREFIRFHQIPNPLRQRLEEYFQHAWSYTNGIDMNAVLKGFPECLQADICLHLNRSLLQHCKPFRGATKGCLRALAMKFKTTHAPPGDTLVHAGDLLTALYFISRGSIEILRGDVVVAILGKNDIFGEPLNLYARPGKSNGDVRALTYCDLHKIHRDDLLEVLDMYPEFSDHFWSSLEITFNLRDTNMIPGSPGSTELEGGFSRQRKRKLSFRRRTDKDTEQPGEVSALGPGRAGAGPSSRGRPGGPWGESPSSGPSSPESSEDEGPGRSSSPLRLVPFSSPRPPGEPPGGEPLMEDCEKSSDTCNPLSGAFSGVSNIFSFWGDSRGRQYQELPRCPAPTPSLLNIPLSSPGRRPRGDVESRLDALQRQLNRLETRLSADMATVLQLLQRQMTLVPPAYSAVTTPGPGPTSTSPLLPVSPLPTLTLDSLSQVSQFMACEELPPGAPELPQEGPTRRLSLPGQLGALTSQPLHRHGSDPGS
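Further: peak tail current of the secondary pulse compared with the same well before compound.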

Row | SMILES | hERG current change (%, negative = inhibition) at 10uM [%]
1 | CC(C)(C)c1csc(CS(=O)(=O)c2ccccn2)n1 | -6.8
2 | CC1(C)CNC(=O)CC(C)(C)N1 | 4.53
3 | Cc1ccc[n+](C2C(c3ccc([N+](=O)[O-])cc3)C(C#N)=C([S-])NC2(O)C2CC2)c1 (stereo not shown) | 0.00258
4 | O=C(COC(=O)c1cc(-c2ccccc2Cl)nc2ccccc12)Nc1ncc(C(F)(F)F)cc1Cl | -10.9
5 | COc1cc(C2c3c(oc4c(C)cc(C)cc4c3=O)C(=O)N2Cc2cccnc2)ccc1O (stereo not shown) | 5.03
6 | CC(C)(C)C(=O)NC(NC(=O)C(C)(C)C)c1ccc([N+](=O)[O-])cc1 | 8.18
7 | CC1(C)CC(c2csc(N)n2)CCO1 (stereo not shown) | 2.95
8 | CCOc1nc(C)ccc1-c1noc(-c2ccccc2OC)n1 | 12.7
9 | O=S(=O)(NCC(c1cccnc1)N1CCN(c2ccccc2F)CC1)c1cccs1 (stereo not shown) | -60.5
10 | CCc1cc(=O)oc2cc(C)cc(OCC(=O)NC(Cc3ccc(Cl)cc3)C(=O)O)c12 (stereo not shown) | -9.21
11 | O=[N+]([O-])c1ccc(NCc2ccccc2)c2nonc12 | 19.7
12 | CCCNCC(O)Cn1c2ccccc2n2c(=O)cc(C)c(C#N)c12 (stereo not shown) | -29.7
13 | O=C(NCc1cccnc1)C1CCN(S(=O)(=O)c2cccc(C(F)(F)F)c2)CC1 | 2.69
14 | Cc1ccc(S(=O)(=O)NCc2ccccc2)cc1C(=O)N(C)Cc1ccc(F)cc1 | 5.11
15 | O=C(O)C(=O)O.O=S(=O)(c1ccc(F)cc1)N1CCN(CC(O)COc2ccccc2F)CC1 (stereo not shown) | -14.5
16 | COc1ccc(-c2cn3cccnc3n2)cc1F | 12.2
17 | CCc1ccccc1NC(=O)c1ccc(CN2CCC(Cc3ccccc3)CC2)cc1 | -50.8
18 | Cc1cc(C)n2nc(NCc3ccccc3)nc2n1 | -9.34
19 | CCCCCC#CCN1CCN(C23CC4CC(CC(C4)C2)C3)CC1 | -58.6
20 | O=C(CCC1CCN(C(=O)c2ccccc2Cl)CC1)NCc1ccc(F)cc1 | -18.9

Row | SMILES | hERG current change (%, negative = inhibition) at 10uM [%]
21 | O=C(CCn1nnc(-c2cccs2)n1)NC1CCCCC1 | 2.79
22 | CC(CC(=O)Nc1cc(S(=O)(=O)N2CCOCC2)ccc1OCC(F)(F)F)c1ccccc1 (stereo not shown) | -50.2
23 | CN(C)CCCN(C(=O)c1ccc(S(=O)(=O)N2CCOCC2)cc1)c1nc2cc3c(cc2s1)OCO3.Cl | -61.4
24 | Cc1ccc(C(=O)CSc2cc(C)[nH]c(=O)n2)cc1 | 6.76
25 | Cc1ccccc1C(NC(N)=O)c1ccccc1 (stereo not shown) | 0.289
26 | O=C(CSc1nccn1Cc1ccccc1)Nc1ccccc1 | 12.4
27 | Cc1ccccc1OC1CCN(C(=O)C2CCC(=O)N(C3CCCC3)C2)CC1 (stereo not shown) | 3.16
28 | CCN(CC)CCN(C(=O)c1ccc(Br)s1)c1nc2cc3c(cc2s1)OCO3.Cl | -12
29 | COc1cc(O)c(C(CCN2CCOCC2)c2ccc3c(c2)OCO3)c(OC)c1 (stereo not shown) | -59.5
30 | CCCN(CCC)CC(O)Cn1c2ccccc2c2ccccc21 (stereo not shown) | -32.1
31 | Cc1ccccc1-n1nnnc1SCC(=O)NCC1(N2CCOCC2)CCCCC1 | -24.9
32 | Cc1ccc(Sc2c([N+](=O)[O-])ncn2C)cc1 | 3.39
33 | CC(C)Cn1c(N)c(C(=O)COC(=O)[C@@H]2CCCN2C(=O)c2cccs2)c(=O)n(C)c1=O | -8.74
34 | C=CCN1C(=O)c2ccc(C(=O)N3CCN(S(=O)(=O)c4cccc(F)c4)CC3)cc2C1=O | -62.7
35 | Cc1c(C#N)c2ncnc(N)c2n1-c1ccccc1 | 5.64
36 | O=C(CSC(=S)N1CCCC1)N1CCN(S(=O)(=O)c2cccc([N+](=O)[O-])c2)CC1 | 5.69
37 | O=C(Nc1cccc(C(F)(F)F)c1)C1CCCN(c2ncccn2)C1 (stereo not shown) | -53.4
38 | CC(=O)c1cccc(NC(=O)CCCNC(=O)c2ccc(Cl)cc2)c1 | 2.99
39 | CCOc1ccc(C(=O)NCC(C)NC(=O)c2ccc(OCC)cc2)cc1 (stereo not shown) | 24.5
40 | Nc1cccnc1S(=O)(=O)c1ccccc1 | 13.8

Row | SMILES | hERG current change (%, negative = inhibition) at 10uM [%]
41 | CCOc1ccc(CCNC(=O)c2cccc(C#N)c2)cc1OCC | -6.55
42 | CC(=O)N1CCN(c2ccc(NC(=O)c3cccc(OCc4ccccc4)c3)cc2)CC1 | 7.06
43 | COc1ccc(CNC(=O)CSc2ccc(Br)cc2)cc1OC | -63.1
44 | Cc1cccc(-n2nnnc2SCC(=O)NCC2(N3CCOCC3)CCCCC2)c1C | -57.9
45 | CCOC(=O)/C(C#N)=C/c1ccc(N2CCN(C)CC2)cc1 | -27.8
46 | O=C(c1cccc(NS(=O)(=O)c2ccc(F)c(F)c2)c1)N1CCN(Cc2ccccc2)CC1 | -26.8
47 | CCCCn1nnnc1SCC(=O)Nc1ccc(C)cc1 | 2.26
48 | CCCCNC(=O)C1CCN(Cc2ccc(OCc3ccccc3)cc2)CC1.O=C(O)C(=O)O | -71.7
49 | CCCS(=O)(=O)c1nc(S(=O)(=O)c2ccc(C)cc2)c(N2CCc3ccccc3C2)s1 | 5.34
50 | O=C(CCn1c(=O)[nH]c2ccsc2c1=O)Nc1ccc(F)c(F)c1 | 21
51 | C/C(=N\Nc1ccccc1Cl)c1ccc(-n2ccnc2)cc1 | -7.1
52 | Cc1ccc(C(=O)N/C(=C/c2ccco2)C(=O)O)cc1 | -3.15
53 | COc1cnn(-c2ccccc2)c(=O)c1SCc1ccc(Cl)c(Cl)c1 | -21.1
54 | O=C(CSc1cccc[n+]1[O-])Nc1ccc2c(c1)OCO2 | 6.96
55 | CCCn1c(NCc2cccc(OC)c2OC)nc2ccccc21 | -13.9
56 | Cc1csc2nc(CSc3ccc(Cl)cc3)cn12 | -27.3
57 | Cc1cc(C(=O)OCC(=O)c2ccc3c(c2)NC(=O)CO3)c2ccccc2n1 | 18.8
58 | COc1cccc(NC(=O)C2CCN(C(=O)[C@@H]3Cc4ccccc4CN3)CC2)c1 | -48.1
